Measured values as given in PubChem BioAssay AID893 (National Center for Advancing Translational Sciences (NCATS), 2007).
Screen size: about 75,000 compounds; about 5,700 (7.6%) were called active. Roughly 7% stayed inconclusive and do not appear here. Calls come from the whole dose curve; as a rule, active = well fitted inhibition curve with a large enough effect; inconclusive = small, poorly fitted or top-dose-only effect; inactive = no such curve, though single readings can be large or run the other way. The entries come from a sample that favours actives as a whole.

What follows are compounds tested against 3-hydroxyacyl-CoA dehydrogenase type-2 (Homo sapiens) (UniProt Q99714) (assay: qHTS Assay for Inhibitors of HSD17B4, hydroxysteroid (17-beta) dehydrogenase 4). Details: recombinant HSD17B10, NADH fluorescence kinetic; series mostly up to 57.1 µM; activity change, negative = inhibition: at the top concentration.
From the text: Assay Overview: NIH Molecular Libraries Screening Centers Network [MLSCN] NIH Chemical Genomics Center [NCGC] Structural Genomics Consortium [SGC] Grant number: None HADH2: Hydroxyacyl-Coenzyme A dehydrogenase, type II, was supplied by researchers at the Structural Genomics Consortium, Oxford University lab (PI Udo Oppermann). The mitochondrial enzyme 17-hydroxysteroid dehydrogenase type 10 (HSD17-10) previously classified as type II hydroxyacyl-CoA dehydrogenase (HADH2) catalyzes the NAD+ dependent oxidation of a variety of substrates including acyl-CoAs, androgens and neurosteroids as well as bile acids(Shafqat N, Marschall HU, Filling C, et al. Biochemical Journal. 2003;376(Pt 1):49-60). […] The enzyme was produced by E.coli fermentation as His-tagged recombinant for the purpose of X-ray structure determination, and had been mass-spectrometry characterized. Inhibition of HADH2 activity was screened by utilizing beta-hydroxybutyryl coenzyme A as an electron donor and NAD+ as an electron acceptor/cofactor. An increase in the fluorescence intensity due to conversion of NAD+ to NADH was used to measure the enzyme activity.
Assay Protocol: Buffer: 100 mM Tris-HCl pH 9.0, containing 0.01 % Tween-20. Reagents/Controls: Buffer in columns 3 and 4 as negative control (no enzyme). Substrate/cofactor solution: 1 mM NAD+ and 90 uM beta-hydroxybutyryl coenzyme A (Sigma-Aldrich, St. Louis, MO) final concentrations dispensed throughout the plate. Enzyme: 20 nM HADH2 final concentration in columns 1, 2, 5-48. Column 1 is neutral (100% activity). Column 2 contained titration of apomorphine (Sigma-Aldrich, A 4393, PubChem CID 2215, top concentration 500 uM, then 1:2 dilution in duplicate) Assay Steps: Three uL of enzyme were dispensed to 1536-well Greiner black solid bottom plates. Compounds and controls (23 nL) were transferred via Kalypsys PinTool. The plates were incubated for 15 min at room temperature, and then 1 uL of substrate/cofactor solution was added to start the reaction. The plates were immediately transferred to and read every 30 seconds for 4 min on ViewLux High-throughput CCD imager (Perkin-Elmer) using 360 nm excitation and 450 nm emission fluorescence protocol. The fluorescence intensity difference between the last and the first time points was used to compute reaction progress.
% is set by controls: 0 for no effect and ±100 for the full control effect; potency is the fitted concentration of half-maximal effect.
Note: nearly all actives have a fitted effect of over 70% in size.

Potency, active:
COc1cccc(-c2nc3cc(C)ccc3o2)c1 25.1 µM
CCCOc1ccc2c3c(c(=O)oc2c1OCCC)CCC3 12.6 µM
Cc1ccc2cc3cc(C(=O)N4CCCCCC4)oc3nc2c1 25.1 µM
O=C1C(c2[nH]c3ccccc3c2O)=Nc2ccccc21 31.6 µM
CC1(C)CC(=O)C(C=NCCC2=CCCCC2)=C(O)C1 31.6 µM
Cc1ccc(NC(=O)c2cc(-c3ccc(C)o3)nc3ccccc23)nc1 31.6 µM
COCCn1c(=O)c(-c2cccs2)nc2cnc(N3CCN(C)CC3)nc21 20 µM
Cc1ccc(Cn2c(C)nc3c(c2=O)c2nc4ccccc4nc2n3Cc2ccco2)cc1 25.1 µM
COCCn1c(=O)c(-c2cccs2)nc2cncnc21 25.1 µM
Cc1cc(C)c2c(n1)nn1c(N3CCN(c4cccc(Cl)c4)CC3)cc(C)nc21 3.16 µM
COc1ccc(Cn2cccc(NC(=O)Nc3ccc(C#N)cc3)c2=O)cc1 15.8 µM
Cn1c(CCN2CCCCCC2)nc2cc(NC(=O)Nc3ccccc3)ccc21 25.1 µM
CC1CCN(c2oc(-c3ccccc3F)nc2C#N)CC1 31.6 µM
CCC(=O)Nc1ccc(C(=O)Nc2ccc3c(c2)C(=O)N(CC2CCCO2)C3=O)cc1 (stereo not drawn) 31.6 µM
O=C(Nc1nncs1)c1ccccc1NS(=O)(=O)c1cccs1 25.1 µM
O=C(NCc1ccccn1)c1cnc2sccn2c1=O 25.1 µM

Potency, inactive:
O=C(Nc1ccccc1N1CCCCC1)c1cccc(F)c1

Activity change, negative = inhibition, inactive:
CC(=O)Oc1ccccc1C(=O)Nc1ncc([N+](=O)[O-])s1 -2.68%
Cc1noc(/C=C/N(C)C)c1S(=O)(=O)N1CCCC(C(=O)NCc2ccco2)C1 (stereo not drawn) -2.89%
COc1nc(NCc2ccc(Cl)cc2)nc(OC)n1 9.75%
Cc1onc(-c2ccccc2Cl)c1C(=O)NCCn1ccc2ccccc21 2.57%
COc1ccc(-c2c3c(=O)n(C)c(=O)n(C)c3cn2-c2cccc(OC)c2)cc1 3.18%
COc1ccc(N)c(OC)c1 3.29%
Nc1ncc(-c2cc3ccccc3oc2=O)s1 -2.43%
Cc1ccc(Cn2ccc(NC(=O)C3C4CCC(C4)C3C(=O)O)n2)cc1 (stereo not drawn) -2.8%
Cc1ccccc1CN1CCN(CC(=O)NCc2ccccn2)C1=O 1.1%
O=C(Cn1nc(Cc2cccnc2)c2ccccc2c1=O)NCC1CCCO1 (stereo not drawn) 11.8%
COc1ccc2[nH]cc(CCNc3ncnc4ccc(-c5ccccc5CN(C)C)cc34)c2c1 14.2%
O=C(Nc1ccccc1)N[C@H]1C[C@H](C(=O)O)Nc2cc(Cl)cc(Cl)c21 -2.74%
CNC(=O)C1(C)C=CC2(CCCCC2)N1C(C)=O (stereo not drawn) 5.61%
Cc1ccc(C(CC(=O)O)Nc2nc(N3CCCCC3)nc(N3CCCCC3)n2)cc1 (stereo not drawn) -1.92%
CCOC(=O)c1cc2n(c1C)-c1ccccc1C2=O 3.78%
O=C1OC(C(O)CO)C(O)=C1O (stereo not drawn) 7.41%
O=C(c1ccco1)N1CCC[C@@]2(CCN(c3ccccc3)C2)C1 -5.83%
Cc1ccc(C)c(NS(=O)(=O)c2cc(Br)cnc2N)c1 6.31%
Cc1ccc(N2C(=O)c3oc4ccccc4c(=O)c3C2c2cccnc2)nc1 (stereo not drawn) 5.96%
COCCn1nnnc1C(c1cc2ccc(OC)cc2[nH]c1=O)N1CCc2ccccc2C1 (stereo not drawn) -12%
CNc1ncnc2ccc(-c3cccc(NS(C)(=O)=O)c3)cc12 4.55%
O=C1C(c2ccccn2)=[N+]([O-])c2ccccc21 -0.52%
O=C(CCC(=O)c1cccs1)NCc1ccccc1 9.75%
O=C(COc1ccccc1F)NC1CC1 12.2%
O=C(C1CCCO1)N1CCC(c2nc3ccccc3[nH]2)CC1 (stereo not drawn) -27%
C=C(C)Cn1c(SCC(=O)NCc2ccco2)nc2sc3c(c2c1=O)CCC3 4.01%
CCCCCN(C(=O)NC(=O)Nc1ccccc1C)S(C)(=O)=O 4.95%
CC(=O)N1[C@H](C)C=C[C@]1(Cc1ccccc1)C(=O)NCc1ccccn1 -2.62%
COc1ccc(CCN=C2SCC(=O)N2C)cc1OC 11.7%
CCCn1c(C(O)c2cc(OC)ccc2OC)nc2ccccc21 (stereo not drawn) -0.382%
Brc1cc(Br)c(Oc2cc(Br)c(Br)cc2Br)cc1Br -9.08%
CC(=O)OCC1OC(C#Cc2ccccc2Cl)C=CC1OC(C)=O (stereo not drawn) -6.58% [at 11.4 µM]
Nc1cc(=O)nc(SCc2ccccc2)n1Cc1ccco1 -1.73%
O=C(c1ccc(O)cc1)c1ccc(C(=O)O)c(C(=O)O)c1 -7.84%
O=S(=O)(c1ccccc1)N1CCC2(CC1)CN(Cc1nccs1)C2 6.63%
N#Cc1c(NC(=O)CSc2nc3ccccc3c(=O)n2Cc2ccco2)sc2c1CCCC2 -28.8%
O=C(Cn1nnc(-c2ccc(CN3CCOCC3)cc2)n1)NC1CCCCC1 -1.05%
O=C1Nc2c(Br)cc(Br)cc2C1(O)N1CCOCC1 (stereo not drawn) 0.821%
O=C(Nc1ccncc1)c1cc2ccccc2o1 10.3%
CN1CCN(S(=O)(=O)c2ccc(NC(=O)C3CCCO3)cc2)CC1 (stereo not drawn) 10.7%
CCN(CC)S(=O)(=O)N1CCC(C(=O)NC(C)CCc2ccccc2)CC1 (stereo not drawn) -6.36%
O=C(CCN1C(=O)c2ccncc2C1=O)Nc1ccc2c(c1)OCCO2 8.58%
CCCOc1ccc(C2c3c(oc4cc(C)c(C)cc4c3=O)C(=O)N2CCCN2CCOCC2)cc1 (stereo not drawn) -7.43%
Oc1ccc(-c2csc(Nc3cccnc3)n2)cc1 3.13%
CCCc1[nH]nc2c1C(c1ccc(OC(=O)c3ccco3)cc1)C(C#N)=C(N)O2 (stereo not drawn) 3.66%
CCOC(=O)c1cc2ccccc2nc1C 0.969%
CC(=O)Nn1cc2c(=O)n(C)c(=O)n(C)c2c1 5.62%
CCN(CC)c1ccc2oc(=O)c(C)nc2c1 -25.8%
CCOC(=O)c1ccc(N2C(=O)CC(Sc3nc(O)c(CC)c(=O)[nH]3)C2=O)cc1 (stereo not drawn) -10.9%
CCOC(=O)c1cnc(-n2nc(C)cc2C)nc1-n1nc(C)cc1C -10.5%
Cn1c(COc2ccc(Cl)cc2)nc2ccccc2c1=O -28.2%
Cc1cc(C(=O)OCC(=O)c2c(N)n(C)c(=O)n(C)c2=O)c(C)o1 7.96%
CCOc1ccc(-c2nnc3ccc(SC)nn23)cc1 -6.07%
CCOC(=O)N1CCN(C(=O)c2cn(C)c3ccc(S(=O)(=O)N4CCCC4)cc3c2=O)CC1 -11.3%
CC(=O)OCC(=O)[C@@]1(O)CCC2C3CCC4=CC(=O)CC[C@@]4(C)[C@]3(F)C(O)C[C@]21C (stereo partly drawn) 0.147%
COc1ccc(-n2nnc3c(=O)n(CC(=O)OCc4ccccc4)cnc32)cc1 1.02%
